Screens from PubChem BioAssay.
Hits are enriched below; roughly 7.3% of the tested compounds scored in any of these assays.
uPA generation: qHTS for Inhibitors of Cell Surface uPA Generation | cell surface uPA generation assay, qHTS | Potency, µM (doses to about 38.3 µM), for inactives: top-dose activity change, negative = inhibition, actives largely listed as inhibitors | actives 0.31% (n = 330,000); active means well fitted inhibition curve with a large enough effect; inconclusive means small, poorly fitted or top-dose-only effect; inactive means no such curve, though single readings can be large or run the other way; tested in mouse RAW 264.7 cells; further: on the % scale 0 is the no-effect control and ±100 the full control effect; nearly all actives have a fitted effect of over 55% in size
FLuc modulator: qHTS profiling assay for firefly luciferase inhibitor/activator using purifed enzyme and Km concentrations of substrates (counterscreen for miR-21 project) | Luciferin 4-monooxygenase (Photinus pyralis), P08659 | purified FLuc, Km substrates, luminescence inhibition | Potency, µM (top dose mostly 57.5 µM), without a hit: top-dose activity change, negative = inhibition, actives largely listed as inhibitors | actives 6.9% (n = 360,000) | AID 588342, 2011;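 further: plate controls were vehicle for no effect and reference inhibitor for full effect; nearly all actives have a fitted effect of over 55% in size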
Target sequence (P08659 whole entry, looked up): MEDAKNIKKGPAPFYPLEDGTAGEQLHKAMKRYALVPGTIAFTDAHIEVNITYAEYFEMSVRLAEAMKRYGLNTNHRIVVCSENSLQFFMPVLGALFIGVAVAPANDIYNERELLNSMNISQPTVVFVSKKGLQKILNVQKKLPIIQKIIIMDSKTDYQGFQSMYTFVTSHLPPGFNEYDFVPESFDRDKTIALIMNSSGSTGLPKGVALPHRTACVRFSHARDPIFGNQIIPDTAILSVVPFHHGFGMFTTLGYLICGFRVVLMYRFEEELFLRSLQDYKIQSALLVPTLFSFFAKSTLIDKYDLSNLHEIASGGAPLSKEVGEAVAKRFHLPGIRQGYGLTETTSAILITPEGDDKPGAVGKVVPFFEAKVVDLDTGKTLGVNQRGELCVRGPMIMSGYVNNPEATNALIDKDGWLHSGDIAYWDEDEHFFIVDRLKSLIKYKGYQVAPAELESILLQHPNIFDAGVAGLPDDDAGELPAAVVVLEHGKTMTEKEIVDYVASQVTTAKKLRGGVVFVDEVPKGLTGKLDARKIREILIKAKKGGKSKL
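Purified P. pyralis luciferase, 10 nM final, with Km-level 10 uM D-luciferin and 10 uM ATP in 50 mM Tris acetate pH 7.5, 10 mM Mg acetate, 0.01% Tween-20, 0.05% BSA; 6-point qHTS titration about 60 µM downward; luminescence read.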
NPC1 promoter act: qHTS Assay for NPC1 Promoter Activators; actives 2.4% (n = 320,000); Huh7 NPC1 promoter luciferase reporter, 24 h; AID 485313, 2010; Potency, µM (titrated, usually from 9.22 µM), for the others: at the top dose activation, most hits filed as activators; further: % of control where 0% means no effect; nearly all actives have a fitted effect of over 60% in size
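Huh7 cells stably carrying NPC1 promoter–luciferase, plated in Opti-MEM with 10% FBS for 2 h, were exposed to compound in DMSO for 24 h at 37 °C; luciferase reagent was added for 10 min and luminescence read.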
ELG1 genotoxic: qHTS screen for small molecules that induce genotoxicity in human embryonic kidney (HEK293T) cells expressing luciferase-tagged ELG1; actives 1.3% (n = 330,000); Potency, µM (series often up to 46 µM), without a hit: top-dose activity change, positive = activation, most hits filed as activators; HEK293T ELG1-luciferase reporter, luminescence, 16 h; further: % of control where 0% means no effect; nearly all actives have a fitted effect of over 60% in size
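Genotoxicity was scored as increased ELG1-luciferase reporter signal, measured by ONE-Glo luminescence (30 min, room temperature). Compound or vehicle exposure of the HEK293T reporter cells lasted 16 hr at 37°C.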
Rab9 promoter act: qHTS Assay for Rab9 Promoter Activators; Huh7 Rab9 promoter-luciferase reporter, luminescence, 24 h; Potency, µM (series often up to 9.22 µM), inactives show at the highest dose activation, negative = inhibition, actives largely listed as activators; actives 2.8% (n = 320,000); AID 485297, 2010; further: % of control where 0% means no effect; nearly all actives have a fitted effect of over 60% in size
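Quantitative HTS format; Huh7 Rab9-luciferase reporter cells (1500/well) receive compound 2 h post-plating, incubate 24 h at 37 °C, then get luciferase reagent for 10 min before luminescence reading.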
SMN2 splice up: qHTS Assay for Enhancers of SMN2 Splice Variant Expression; HEK293 SMN2-luciferase splicing reporter, luminescence, 30-36 h; Potency, µM (top dose mostly 46.1 µM), inactives show at the top dose activity change, positive = activation, usual class: activators; actives 2.8% (n = 210,000); AID 1458, 2008; further: % of control where 0% means no effect; nearly all actives have a fitted effect of over 55% in size
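HEK293 cells carry an SMN2 […]–luciferase reporter in which exon 7 inclusion puts luciferase in frame. Cells were plated 10-12 h before compound addition, then incubated 30-36 h at 37C. ONE-Glo luminescence was read; sodium butyrate at 4.5 mM final served as control.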
* marks the source's active call; other numbers are inactive results; ? = inconclusive; nt = no result shown; [ ] = dose if it differs, or a comment. Unless noted, the call rests on the fitted dose curve; in most records, active means well fitted curve in the direction sought with a large enough effect; inconclusive means small, poorly fitted or top-dose-only effect, or another doubt; inactive means no such curve, though single readings can be large; an effect the other way counts as inactive or inconclusive. Potency means the concentration at half of the fitted maximal effect.

SMILES	uPA generation	FLuc modulator	NPC1 promoter act	ELG1 genotoxic	Rab9 promoter act	SMN2 splice up
C/C(=N\NC(=O)c1cc(C)[nH]n1)c1cccs1	-9%	12µM*	1.1µM*	?	0.32µM*	11µM*
CN(C)c1ncc2nc(-c3cc(F)cc(F)c3)c(=O)n(Cc3cccs3)c2n1	nt	nt	nt	nt	nt	-12%
O=C(CSc1nc(-c2ccccc2)[nH]c1-c1ccccc1)Nc1ccc2c(c1)OCCO2	nt	9.5µM*	nt	nt	nt	-2%
COc1cccc(N2[C@@H](CC(C)=O)c3ccc(/C=C/C(C)=O)cc3S2(=O)=O)c1	3.2µM*	nt	nt	nt	nt	nt
COc1ccc(NC(=O)c2ccc(OCC3CCCO3)cc2)cc1OC (stereo not given)	-26%	15µM*	-1%	10%	17%	nt
CCOc1nc(NC(=O)NS(=O)(=O)Oc2cccc(F)c2)nc(-c2ccccc2)n1	nt	?	nt	nt	nt	-7%
Cc1cccc(-n2ncc3c(N4CCCC(C)C4)ncnc32)c1 (stereo not given)	nt	0.43µM*	nt	nt	nt	nt
O=c1c2ccccc2ncn1-c1ccc2c(c1)OCCO2	-7%	?	?	?	2.8µM*	2%
O=C(O)c1ccc(/C=C/c2nc3sc4c(c3c(=O)[nH]2)CCC4)cc1	8%	19µM*	5%	3%	13%	-13%
Cn1cc(CN2CCCC(C(=O)Nc3ccc(-c4cccc(F)c4)cc3)C2)cn1 (stereo not given)	8.9µM*	-1%	-5%	8%	-8%	nt
COc1ccc(N2C(=O)c3cc4ccccc4cc3C2=O)cc1	-4%	0%	23%	-1%	1%	nt
COc1ccc(-c2cn3c(n2)sc2cc(C(=O)N4CCCCC4)ccc23)cc1	nt	-12%	nt	nt	nt	nt
Cc1ccc(C(=O)N2CC(=O)Nc3ccc(Br)cc3C2c2ccc(F)cc2)cc1C (stereo not given)	nt	3%	nt	nt	nt	-6%
O=C(Nc1ccc(N2CCCCC2)cc1)c1ccccn1	-16%	0.067µM*	?	?	?	-77%
COCCN(Cc1ccccc1)C(=O)c1ccc(C(=O)c2ccccc2)cc1	11%	-1%	-1%	-2%	-4%	nt
Clc1c(CSc2nc3ccccc3o2)nc2sccn12	nt	9.5µM*	1.6µM*	5.8µM*	2µM*	10µM*
COc1ccc(OCc2nc(C#N)c(NCc3ccccc3Cl)o2)cc1	nt	-2%	nt	nt	nt	19%
COc1ccc(Nc2cc(C)c3c(O)cccc3n2)cc1	-3%	21µM*	7%	4%	20%	nt
COc1ccc(-c2csc(N(Cc3ccccc3)C(=O)COc3ccc(Cl)cc3)n2)cc1	-2%	0%	-2%	0%	-3%	-19%
COc1ccc(S(=O)(=O)NCC(c2ccco2)N2CCOCC2)cc1OC (stereo not given)	nt	-6%	nt	nt	nt	nt
Cn1c(CS/C(N)=N/N=C/c2ccccc2)c(Br)c(=O)n1-c1ccccc1	-6%	15µM*	9%	3%	22%	2%
CCn1nc(-c2ccccc2)c(-c2ccccc2)c(C(=O)Nc2nc(C)c(C(C)=O)s2)c1=O	nt	?	nt	nt	nt	-7%
COC(=O)C1=C(O)/C(=C\c2cc(C)n(-c3ccccc3F)c2C)N=C1C	-3%	0.85µM*	7%	?	27%	2%
O=C1NC(=Nc2cccnc2)S/C1=C/c1ccc(F)cc1	-4%	11µM*	-4%	3%	-6%	nt
Cc1cccc(N2CCN(C(=O)Cn3c(-c4cccs4)cc4ccccc43)CC2)c1C	nt	-7%	nt	nt	nt	nt
SMILES	uPA generation	FLuc modulator	NPC1 promoter act	ELG1 genotoxic	Rab9 promoter act	SMN2 splice up
O=C(NC(=S)Nc1nc(-c2ccccc2)cs1)c1ccco1	-9%	?	5%	-3%	-1%	-5%
Clc1cccc(/C=N/N2CCN(Cc3ccccc3)CC2)c1	-1%	17µM*	?	?	?	nt
CCn1cc(C2=NC(c3ccccc3)CO2)c2ccccc21 (stereo not given)	-10%	?	-6%	6%	-2%	-3%
CCN=C1NN=C(c2ccc(C)cc2)CS1	-14%	1.1µM*	?	?	?	?
CCCCCn1c(-c2cccc(C)c2)nc2ccccc21	nt	?	nt	nt	nt	-19%
Cc1ccc(N)c([N+](=O)[O-])c1	5%	-2%	-5%	1%	-3%	6%
C=C[C@@H](C1=CC(=O)C(OC)=C(OC)C1=O)c1ccccc1	nt	nt	nt	nt	nt	0%
O=C(CSc1ccccn1)Nc1ccc2ccccc2c1	nt	4.8µM*	3.5µM*	?	2.8µM*	nt
O=C(Nc1nc2ccccc2[nH]1)c1ccc(Cl)c([N+](=O)[O-])c1	-3%	?	-3%	?	-1%	13µM*
O=C(c1ccc2c(c1)OCO2)N1CCc2ccccc2C1	nt	21µM*	?	?	24%	?
C/C(=N\NC(=O)c1ccc(CN2CCOCC2)cc1)c1ccc(NC(=O)c2ccccc2)cc1	-6%	?	?	?	?	11µM*
COc1ccc(O)c(/C=N/N=C2/C(=O)Nc3ccccc32)c1	-17%	4.8µM*	-2%	5%	1%	-4%
CCOc1ccc(CNC(=O)CN2C(=O)CSc3c2c(C)nn3-c2ccccc2)cc1	nt	-1%	nt	nt	nt	nt
CC(C)CC(C(=O)NCCc1ccccc1)N1Cc2ccccc2C1=O (stereo not given)	nt	-3%	nt	nt	nt	nt
COc1cccc(CNC(=O)COc2cc(=O)n(C)c3ccccc23)c1	nt	-7%	nt	nt	nt	12%
COc1ccc(-c2csc(N3CCOCC3)n2)cc1OC	-10%	12µM*	?	18µM*	?	?
Cc1ccc(NC(=O)CS(=O)(=O)c2nc(-c3ccc(C)cc3)cn2-c2ccc(C)cc2)cc1	nt	?	nt	nt	nt	18µM*
COc1ccccc1C(=O)NC(=S)Nc1cccnc1Cl	-15%	2.4µM*	1.1µM*	0.82µM*	1µM*	nt
COc1cccc(-c2nnc(-c3ccc(C)o3)o2)c1	-9%	1.7µM*	1.1µM*	?	0.71µM*	2.8µM*
CCc1sc(Nc2cccc(C)c2C)nc1-c1cc2cccc(OC)c2oc1=O	nt	4%	nt	nt	nt	nt
CCn1c(/C=C/c2c[nH]c3ccccc23)nc2ccccc2c1=O	-1%	5.4µM*	1.6µM*	2.6µM*	1.4µM*	nt
COc1cccc(NC(=O)c2cccc(C(=O)Nc3cccc(OC)c3)c2)c1	-1%	-1%	10%	13%	10%	nt
